Assay results reported in PubChem BioAssay (NCI).
The panel holds about 83,000 compounds, 20% with a hit somewhere; the sample as a whole holds those more often.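 Single-concentration screen, 48 h exposure, 96-well plates. Endpoint: percent growth. Below 10 = active.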

What was measured:
Assay in all cases: NCI-60 one-dose screen, 48 h (100 = growth as untreated, 0 = no growth, -100 = all killed)
[1] = tested on: DU-145 prostate; conditions: 10 µM unless noted
[2] = tested on: K-562 leukemia; conditions: 10 µM unless noted
[3] = tested on: MALME-3M melanoma; conditions: 10 µM unless noted
[4] = tested on: MDA-MB-231 breast; conditions: 10 µM unless noted
[5] = tested on: RXF 393 renal; conditions: 10 µM unless noted
[6] = tested on: SF-268 CNS; conditions: 10 µM unless noted
[7] = tested on: SF-295 CNS; conditions: 10 µM unless noted
[8] = tested on: SF-539 CNS; conditions: 10 µM unless noted
[9] = tested on: UACC-257 melanoma; conditions: 10 µM unless noted
[10] = tested on: HCT-15 colon; conditions: 10 µM unless noted
[11] = tested on: HT29 colon; conditions: 10 µM unless noted
[12] = tested on: SNB-75 CNS; conditions: 10 µM unless noted
[13] = tested on: SNB-19 CNS; conditions: 10 µM unless noted
[14] = tested on: PC-3 prostate; conditions: 10 µM unless noted
[15] = tested on: SK-MEL-5 melanoma; conditions: 10 µM unless noted
[16] = tested on: UACC-62 melanoma; conditions: 10 µM unless noted
[17] = tested on: LOX IMVI melanoma; conditions: 10 µM
[18] = tested on: SK-MEL-28 melanoma; conditions: 10 µM unless noted
[19] = tested on: U251 CNS; conditions: 10 µM unless noted
[20] = tested on: M14 melanoma; conditions: 10 µM unless noted

Measured: growth

CCNC(=O)OCCc1c2ccccc2nc2ccccc12
inactive: [1] 122% | [2] 88.2% | [3] 126% | [4] 119% | [5] 97.4% | [6] 109% | [7] 127% | [8] 109% | [9] 112% | [10] 104% | [11] 103% | [12] 81.3% | [13] 111% | [14] 43.9% | [15] 104% | [16] 99.1% | [17] 88.4% | [18] 97.7%

Nc1nc(Cl)cc(Cl)n1
inactive: [1] 108% | [2] 92.3% | [3] 90.8% | [4] 114% | [5] 102% | [6] 100% | [7] 106% | [8] 107% | [9] 85.5% | [10] 102% | [11] 86.8% | [12] 91.4% | [13] 113% | [19] 102% | [15] 98.8% | [16] 107% | [17] 92.5% | [18] 119%

CCCCCCCCCCCCCCCCOc1ccccc1NC(=O)CC(C)=O
inactive: [1] 92% | [2] 87.1% | [3] 117% | [4] 87.4% | [5] 107% | [6] 103% | [8] 94.5% | [9] 117% | [20] 109% | [10] 113% | [11] 97.9% | [12] 93.2% | [13] 104% | [19] 99.3% | [14] 75.4% | [15] 96.2% | [16] 78.7% | [17] 107% | [18] 103%

OCC(O)COc1ccc(Cl)cc1Cl (stereo not drawn)
inactive: [1] 110% | [2] 88.6% | [3] 94.8% | [4] 97.8% | [5] 115% | [6] 105% | [7] 97.5% | [9] 79.6% | [20] 95.9% | [10] 105% | [11] 93.9% | [12] 85.8% | [13] 93.3% | [19] 89.3% | [14] 97.3% | [15] 109% | [16] 96.6% | [17] 111% | [18] 96.5%

CC(=O)[C@@]1(O)CC[C@H]2[C@@H]3CC[C@@H]4CC(=O)CC[C@]4(C)[C@H]3[C@@H](O)C[C@@]21C
inactive: [1] 111% | [2] 94.9% | [3] 108% | [4] 99.6% | [5] 105% | [6] 99.1% | [7] 91.9% | [8] 96.8% | [20] 93% | [10] 103% | [11] 100% | [12] 92.7% | [13] 103% | [19] 94.8% | [14] 86.1% | [15] 99.4% | [16] 94.7% | [17] 96.7% | [18] 99.4%

CC(C)c1ccccc1NC(=O)N1CCC(C(C)C)CC1
inactive: [1] 112% | [2] 99.4% | [3] 105% | [4] 117% | [5] 101% | [6] 115% | [8] 111% | [9] 95.8% | [20] 107% | [10] 110% | [11] 107% | [12] 89.3% | [13] 107% | [19] 98.1% | [14] 97.9% | [15] 97.4% | [16] 105% | [17] 103% | [18] 106%

N#Cc1ccc2nc[nH]c2c1
inactive: [1] 101% | [2] 106% | [3] 102% | [4] 120% | [5] 109% | [6] 104% | [7] 107% | [8] 113% | [9] 97.9% | [10] 106% | [12] 95.5% | [13] 111% | [19] 101% | [14] 105% | [15] 102% | [16] 105% | [17] 101% | [18] 108%

Cn1c(=O)c2[nH]c(CC(=O)O)nc2n(C)c1=O
inactive: [1] 108% | [2] 105% | [3] 99.4% | [4] 100% | [5] 104% | [6] 101% | [7] 101% | [9] 96.9% | [20] 104% | [10] 107% | [11] 101% | [12] 98.1% | [13] 100% | [19] 103% | [15] 106% | [16] 108% | [17] 101% | [18] 101%
